# Data published in PubChem BioAssay (NCATS).
# Inconclusive results are not listed. Calls of active or inactive are those of the source. Unless noted, calls follow the shape of the dose curve; as a rule, active = well fitted curve in the direction sought with a large enough effect; inconclusive = small, poorly fitted or top-dose-only effect, or another doubt; inactive = no such curve, though single readings can be large; an effect the other way counts as inactive or inconclusive.
# How the values were obtained:
# [1] = qHTS Assay for Lipid Storage Modulators (AID 1519; calls by dose curve; as to activity change, negative = inhibition: % is scaled to controls: 0 for no effect and ±100 for the full control effect); details: Drosophila S3 cells, BODIPY lipid droplet/cell ratio, laser cytometry, cells loaded with oleic acid; for activity change, negative = inhibition: at 57.5 µM (top of the series)
# Method in brief: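 Cells seeded at 5,000 per well were treated with compounds over a concentration series and loaded with oleic acid (400 uM, as added). Lipid droplet fluorescence (488 nm excitation, 500-530 nm channel) was read by laser-scanning cytometry and normalized to 20 uM Triacsin C.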
# [2] = target: Cytochrome P450 2C19 (Homo sapiens) (UniProt P33261); assay: qHTS Assay for Inhibitors and Substrates of Cytochrome P450 2C19 (AID 899); details: recombinant CYP2C19, luciferin-H EGE luminescence; series mostly up to 57.1 µM; also: nearly all actives have a fitted effect of over 60% in size; also: potency is read from the fitted curve at half-maximal effect
# Sequence of Cytochrome P450 2C19 (Homo sapiens) (P33261 whole entry, looked up): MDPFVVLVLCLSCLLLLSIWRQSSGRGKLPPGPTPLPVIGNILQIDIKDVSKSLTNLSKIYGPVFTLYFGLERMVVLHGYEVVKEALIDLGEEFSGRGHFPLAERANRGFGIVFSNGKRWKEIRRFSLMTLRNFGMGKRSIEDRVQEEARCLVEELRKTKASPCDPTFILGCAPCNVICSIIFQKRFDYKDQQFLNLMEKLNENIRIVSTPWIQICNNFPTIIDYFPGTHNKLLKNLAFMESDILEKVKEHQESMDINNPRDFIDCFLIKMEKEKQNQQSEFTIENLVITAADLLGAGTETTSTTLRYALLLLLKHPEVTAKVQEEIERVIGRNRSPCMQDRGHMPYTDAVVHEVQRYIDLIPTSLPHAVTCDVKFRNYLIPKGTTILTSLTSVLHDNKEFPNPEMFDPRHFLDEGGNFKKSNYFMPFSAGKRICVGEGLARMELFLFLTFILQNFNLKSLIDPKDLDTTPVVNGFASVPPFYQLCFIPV
# Method in brief: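 Signal comes from luciferase acting on luciferin released by CYP2C19-mediated hydroxylation of Luciferin-H EGE, 10uM (KM). Assay mix: 5nM enzyme, 50mM KPO4; 60 min at 37C with NADPH regeneration. Data normalized against 57uM ketoconazole.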
# [3] = Confirmation and Secondary Assay for Modulators of Hemoglobin Beta Chain Splicing at IVS2 654 locus (AID 910); details: HeLa EGFP-654 splicing reporter, GFP fluorescence, 48 h; series mostly up to 38.3 µM;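 also: HeLa cells stably carrying EGFP split by mutant beta-globin IVS2-654 intron; % of control where 0% means no effect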
# Method in brief: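 HeLa cells stably expressing EGFP interrupted by β-globin IVS2-654 intron, seeded overnight in Opti-MEM/2% FCS, then treated 2 days at 37 °C. Restored splicing read as total peak GFP intensity per well by laser scanning cytometry (488 nm excitation, 500–520 nm emission); 500 nM antisense PNA as control.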
# [4] = Confirmation and Secondary Assay for Modulators of Hemoglobin Beta Chain Splicing at IVS2 705 locus (AID 930); details: HeLa EGFP-705 splicing reporter, GFP fluorescence, 48 h; series mostly up to 38.3 µM;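 also: HeLa cells stably expressing the EGFP-705 splicing reporter; GFP fluorescence per well restored by corrected splicing of the IVS2-705 intron in EGFP; % of control where 0% means no effect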
# Method in brief: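 HeLa cells stably carrying EGFP interrupted by mutant beta-globin intron 2 (IVS2-705) treated 2 days at 37C with compound; 500 nM antisense PNA as control. Correct splicing read as total peak GFP intensity per well by laser-scanning cytometry.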
# [5] = qHTS Assay for Identification of Small Molecule Agonists for Hypoxia Response Element Signaling Pathway (AID 914; active = well fitted activation curve with a large enough effect in the signal ratio, with a control signal flat, not every such curve was filed as active; the % refers to the signal ratio; also: potency is read from the fitted curve at half-maximal effect; as to activation: % of control where 0% means no effect); details: ME-180 (cervical carcinoma) HRE-bla reporter, beta-lactamase ratio, CoCl2, 17 h; activation: stronger effect = higher value
# Method in brief: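 HRE-bla ME-180 cells with beta-lactamase reporter under hypoxia response element, compounds with EC50 CoCl2 for 17 hours at 37 C. CCF4 substrate, 460nm/530nm emission ratio gave %Activity; AC50 from titration series.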
# [6] = target: Cytochrome P450 2D6 (Homo sapiens) (UniProt P10635); assay: qHTS Assay for Inhibitors and Substrates of Cytochrome P450 2D6 (AID 891); details: recombinant CYP2D6, luciferin-ME EGE luminescence; series mostly up to 57.1 µM; also: potency is read from the fitted curve at half-maximal effect; nearly all actives have a fitted effect of over 60% in size
# Sequence of Cytochrome P450 2D6 (Homo sapiens) (P10635 whole entry, looked up): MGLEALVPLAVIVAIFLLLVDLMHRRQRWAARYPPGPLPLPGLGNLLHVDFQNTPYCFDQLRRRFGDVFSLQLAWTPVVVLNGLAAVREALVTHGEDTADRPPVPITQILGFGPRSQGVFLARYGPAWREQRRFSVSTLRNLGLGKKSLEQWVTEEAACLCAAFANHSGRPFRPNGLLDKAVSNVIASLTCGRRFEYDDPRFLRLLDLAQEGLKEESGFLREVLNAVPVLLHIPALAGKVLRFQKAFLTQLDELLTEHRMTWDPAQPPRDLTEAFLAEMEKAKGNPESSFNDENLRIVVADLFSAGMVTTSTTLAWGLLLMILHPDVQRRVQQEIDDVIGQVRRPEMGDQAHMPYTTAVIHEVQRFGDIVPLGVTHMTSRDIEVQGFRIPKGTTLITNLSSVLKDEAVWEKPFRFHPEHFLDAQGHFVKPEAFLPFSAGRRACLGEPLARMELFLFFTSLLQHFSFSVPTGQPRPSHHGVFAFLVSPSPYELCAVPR
# Method in brief: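 Luminescent read-out of luciferin formed by 5 nM human CYP2D6 demethylating 30 uM Luciferin-ME EGE (Km level) over 60 min at room temperature after NADPH regeneration addition. Data normalized to full inhibition by 1.43 uM quinidine.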
# [7] = target: Cytochrome P450 2C9 (Homo sapiens) (UniProt P11712); assay: qHTS Assay for Inhibitors and Substrates of Cytochrome P450 2C9 (AID 883); details: recombinant CYP2C9, luciferin-H luminescence, 60 min; series mostly up to 57.1 µM; also: nearly all actives have a fitted effect of over 60% in size; also: potency is read from the fitted curve at half-maximal effect; as to activity change, negative = inhibition: % is scaled to controls: 0 for no effect and ±100 for the full control effect
# Sequence of Cytochrome P450 2C9 (Homo sapiens) (P11712 whole entry, looked up): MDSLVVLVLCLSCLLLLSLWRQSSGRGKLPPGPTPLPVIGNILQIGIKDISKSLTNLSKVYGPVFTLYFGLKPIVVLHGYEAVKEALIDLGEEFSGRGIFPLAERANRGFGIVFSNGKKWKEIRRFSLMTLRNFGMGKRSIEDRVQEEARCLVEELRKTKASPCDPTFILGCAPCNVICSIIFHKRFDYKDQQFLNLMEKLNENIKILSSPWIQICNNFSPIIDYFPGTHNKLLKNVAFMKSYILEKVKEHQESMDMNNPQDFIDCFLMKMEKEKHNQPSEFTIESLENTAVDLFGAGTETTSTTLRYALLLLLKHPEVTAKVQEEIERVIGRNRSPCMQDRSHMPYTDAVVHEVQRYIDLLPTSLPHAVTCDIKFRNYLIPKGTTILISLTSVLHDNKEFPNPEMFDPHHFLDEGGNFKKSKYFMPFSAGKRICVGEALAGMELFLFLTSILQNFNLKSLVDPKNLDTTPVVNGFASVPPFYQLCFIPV
# Method in brief: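 Signal: luciferase luminescence reporting luciferin produced by CYP2C9. Conditions: 10nM enzyme, Luciferin-H 100uM at KM, 25mM KPO4, 37C, 60 min NADPH-driven reaction. Reference: 57uM sulphaphenazole as 100% inhibition.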
# [8] = NCATS anti-infectives library activity on HEK293 viability as a counter-qHTS vs the C. elegans viability qHTS (AID 1745854); details: HEK293 viability counter-screen; series mostly up to 41.8 µM; also: % is scaled to controls: 0 for no effect and ±100 for the full control effect
# Method in brief: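 Cytotoxicity counter-screen to a worm viability qHTS: CellTiter-Glo luminescence read 10 min after reagent addition. Compounds (final up to 41.7 uM, a 1:5 dilution series) incubated 24 hr at 37C with 1,500 HEK293 cells per well; digitonin control.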
# [9] = NCATS anti-infectives library activity on the primary C. elegans qHTS viability assay (AID 1745855; calls by dose curve; also: potency is read from the fitted curve at half-maximal effect); details: C. elegans worm area imaging, day 7
# Method in brief: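 GFP read-out by 488 nm laser cytometry at day 0, 3 and 7, gated on object perimeter, area and peak intensity, scored viability of PE254-GFP-FLuc worms exposed to compound in S medium with bacterial capsules at 21 °C.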
# [10] = target: Catechol O-methyltransferase (Homo sapiens) (UniProt P21964); assay: Confirmatory Screen for Target Class Profiling of Small Molecule Inhibitors of Methyltransferases (AID 1745852); details: MTase-Glo luminescence, SAH detection, recombinant enzyme; measured here: COMT max response; stronger effect = lower value; as to activity change, negative = inhibition: % is scaled to controls: 0 for no effect and ±100 for the full control effect
# Sequence of Catechol O-methyltransferase (Homo sapiens) (P21964 whole entry, looked up): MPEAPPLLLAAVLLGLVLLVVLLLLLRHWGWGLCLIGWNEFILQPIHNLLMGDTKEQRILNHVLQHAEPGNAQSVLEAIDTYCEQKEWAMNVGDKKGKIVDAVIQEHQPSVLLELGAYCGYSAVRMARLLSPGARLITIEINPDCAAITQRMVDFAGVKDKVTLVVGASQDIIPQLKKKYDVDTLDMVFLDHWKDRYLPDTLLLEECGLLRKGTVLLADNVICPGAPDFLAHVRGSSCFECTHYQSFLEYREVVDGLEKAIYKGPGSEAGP
# [11] = target: Guanidinoacetate N-methyltransferase (Homo sapiens) (UniProt Q14353); assay: as above; details: MTase-Glo luminescence, SAH detection, recombinant enzyme; at 57.3 µM (top of the series)
# [12] = target: Nicotinamide N-methyltransferase (Homo sapiens) (UniProt P40261); assay: as above; details: MTase-Glo luminescence, SAH detection, recombinant enzyme; measured here: NNMT max response; stronger effect = lower value
# Sequence of Nicotinamide N-methyltransferase (Homo sapiens) (P40261 whole entry, looked up): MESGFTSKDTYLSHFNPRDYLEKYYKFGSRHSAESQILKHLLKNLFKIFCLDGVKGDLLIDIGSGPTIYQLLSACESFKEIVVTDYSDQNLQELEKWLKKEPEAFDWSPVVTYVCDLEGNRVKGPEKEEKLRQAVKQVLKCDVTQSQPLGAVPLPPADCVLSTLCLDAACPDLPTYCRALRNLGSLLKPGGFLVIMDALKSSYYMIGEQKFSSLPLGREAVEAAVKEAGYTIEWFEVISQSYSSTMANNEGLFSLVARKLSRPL
# [13] = target: Phenylethanolamine N-methyltransferase (Homo sapiens) (UniProt P11086); assay: as above; details: MTase-Glo luminescence, SAH detection, recombinant enzyme; measured here: PNMT max response; stronger effect = lower value
# Sequence of Phenylethanolamine N-methyltransferase (Homo sapiens) (P11086 whole entry, looked up): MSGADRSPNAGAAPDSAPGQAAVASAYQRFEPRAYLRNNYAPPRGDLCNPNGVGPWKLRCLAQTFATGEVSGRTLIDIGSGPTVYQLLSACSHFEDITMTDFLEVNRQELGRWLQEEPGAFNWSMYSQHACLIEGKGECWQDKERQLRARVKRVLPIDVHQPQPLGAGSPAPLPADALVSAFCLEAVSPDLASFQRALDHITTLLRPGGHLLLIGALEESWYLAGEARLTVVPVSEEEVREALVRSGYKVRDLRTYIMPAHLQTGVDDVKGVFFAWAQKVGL
# [14] = measured here: cell count channel max response
# [15] = measured here: lipid channel max response
smiles,measurement,setting,value
CC(C)CN1CCC2(CC1)CCN(C(=O)c1ccco1)CC2,"activity change, negative = inhibition",[1],-0.991% (inactive)
same,max response,[1]; [14],-0.576%
same,max response,[1]; [15],1.45%
Cc1noc(C)c1C(=O)N1CCC2(CC1)CN(Cc1cc(C(F)(F)F)cc(C(F)(F)F)c1)C2,"activity change, negative = inhibition",[1],-4.32% (inactive)
same,max response,[1]; [14],-1.83%
same,max response,[1]; [15],-4.57%
FC(F)(F)c1ccccc1-c1nccc(NCc2ccccc2)n1,Potency,[2],6.31 µM (active)
same,Potency,[3],inactive
same,outcome,[4],inactive
same,"activity change, negative = inhibition",[1],6.15% (inactive)
same,max response,[1]; [14],0.814%
same,max response,[1]; [15],5.46%
COc1cccc(-c2cc(NCc3ccc(OC)cc3OC)ncn2)c1,activation,[5],1.95% (inactive)
Cc1cc(OC(=O)c2c(C)cc(O)cc2O)cc(O)c1C(=O)O,Potency,[3],inactive
same,outcome,[4],inactive
same,"activity change, negative = inhibition",[1],8.43% (inactive)
same,max response,[1]; [14],13%
same,max response,[1]; [15],23.1%
COc1ccc(CNc2cc(-c3ccccc3C)ncn2)c(OC)c1,activation,[5],2.85% (inactive)
O=C1C=C(O)c2ccccc2C1=O,outcome,[4],inactive
same,"activity change, negative = inhibition",[1],-2.81% (inactive)
same,max response,[1]; [14],-0.646%
same,max response,[1]; [15],-2.25%
COc1ccccc1CNc1nc(-c2ccc3c(c2)OCO3)nc2ccccc12,Potency,[2],3.16 µM (active)
COc1ccccc1CNc1nc(-c2cccc(C#N)c2)nc2ccccc12,Potency,[2],3.98 µM (active)
COc1cccc(-c2ccc3ncnc(NCc4ccccc4OC)c3c2)c1,Potency,[3],inactive
same,"activity change, negative = inhibition",[1],5.94% (inactive)
same,max response,[1]; [14],-19.3%
same,max response,[1]; [15],-13.1%
Cc1ccccc1-c1nc(N(C)Cc2ccco2)c2ccccc2n1,Potency,[6],3.16 µM (active)
O=c1c(-c2ccc(F)c(F)c2)nc2cncnc2n1Cc1ccccc1Cl,Potency,[7],5.01 µM (active)
same,Potency,[2],6.31 µM (active)
Cn1cccc1C(=O)N1CCC2(CC1)CN(c1cccc(-c3ccccc3)c1)C2,Potency,[7],inactive
Cn1cccc1C(=O)N1CCC2(CCCN(c3cccc(-c4ccccc4)c3)C2)CC1,Potency,[7],3.98 µM (active)
CN(C)c1ncc2nc(-c3cc(F)cc(F)c3)c(=O)n(Cc3cccs3)c2n1,Potency,[2],inactive
same,Potency,[5],0.126 µM (active)
N#CCCn1c(=O)c(-c2cccs2)nc2cnc(N3CCOCC3)nc21,activation,[5],21.6% (inactive)
COc1ccc(CNc2ncnc3ccc(-c4c(C)noc4C)cc23)c(OC)c1,Potency,[5],2 µM (active)
OC[C@H]1O[C@@H](n2cnc3c(NCc4ccco4)ncnc32)[C@H](O)[C@@H]1O,"activity change, negative = inhibition",[1],-9.06% (inactive)
same,max response,[1]; [14],-12.6%
same,max response,[1]; [15],-19.8%
COc1cccc(Nc2ncc3nc(-c4cn(C)c5ccccc45)c(=O)n(C[C@H]4CCCO4)c3n2)c1,Potency,[7],inactive
N#C/C(=C\c1ccc(O)c(O)c1)C(=O)OCCc1cccs1,Potency,[2],6.31 µM (active)
O=c1c(-c2cc(F)cc(F)c2)nc2cncnc2n1Cc1ccccc1Cl,Potency,[7],3.98 µM (active)
same,Potency,[2],1.58 µM (active)
COc1cccc(Cn2c(=O)c(-c3ccc(F)cc3)nc3cnc(N4CCOCC4)nc32)c1,Potency,[2],inactive
same,Potency,[5],3.16 µM (active)
COc1ccc(CNc2ncncc2-c2ccccc2C)c(OC)c1,Potency,[2],1.58 µM (active)
O=C(O)c1cc(=O)c2cccc(O)c2[nH]1,outcome,[4],inactive
same,"activity change, negative = inhibition",[1],14.6% (inactive)
same,max response,[1]; [14],27.2%
same,max response,[1]; [15],50.3%
O=c1c(-c2ccc(Cl)cc2)nc2cncnc2n1Cc1ccccc1Cl,Potency,[2],3.98 µM (active)
same,activation,[5],25.2% (inactive)
COc1ccc(-n2c(=O)c(-c3ccc(Cl)cc3)nc3cnc(N(C)C)nc32)cc1,Potency,[5],3.16 µM (active)
O=C(c1cccc(F)c1)N1CCC2(CCCN(c3cccc(-c4ccccc4)c3)C2)CC1,Potency,[2],7.94 µM (active)
c1ccc(CNc2ccnc(-c3ccc4c(c3)OCO4)n2)cc1,Potency,[3],inactive
COc1c(O)cc2oc3cc(O)c(CC=C(C)C)c(O)c3c(=O)c2c1CC=C(C)C,Potency,[3],inactive
same,outcome,[4],inactive
same,outcome,[8],inactive
same,Potency,[9],6.48 µM (active)
O=C(CCCCCN1C(=O)c2cccc3cccc(c23)C1=O)NO,activity,[10],0.323%
same,"activity change, negative = inhibition",[11],0.722%
same,activity,[12],-12.3%
same,activity,[13],-6.54%
Cc1ccccc1-c1cncnc1NCc1cccnc1,Potency,[2],0.398 µM (active)
CNc1nc(-c2cccnc2)nc2ccccc12,"activity change, negative = inhibition",[7],82.3% [at 2.29 µM] (inactive)
O=c1c(-c2ccccc2)nc2cnc(Oc3cccc(Cl)c3)nc2n1C1CC1,Potency,[7],0.251 µM (active)
CS(=O)(=O)Nc1cccc(-c2cc(NCc3cccs3)ncn2)c1,"activity change, negative = inhibition",[7],35.3% [at 2.29 µM] (inactive)
COc1ccccc1CNc1ccnc(-c2cccc(C#N)c2)n1,Potency,[2],3.98 µM (active)
O=c1c(-c2cc(F)cc(F)c2)nc2cncnc2n1C1CC1,Potency,[7],inactive
COc1ccc(CNc2ncncc2-c2ccccc2C(F)(F)F)c(OC)c1,Potency,[6],0.398 µM (active)
same,Potency,[2],1.58 µM (active)
N#Cc1cccc(-c2cncnc2NCc2ccccc2)c1,Potency,[2],7.94 µM (active)
O=c1c(-c2cccc(Cl)c2)nc2cncnc2n1Cc1ccccc1,Potency,[7],1.26 µM (active)
COc1ccc(Oc2ncc3ncc(=O)n(C4CC4)c3n2)cc1,activation,[5],-9.06% (inactive)
COc1cccc(Cn2c(=O)c(-c3cccs3)nc3cncnc32)c1,Potency,[7],2.51 µM (active)
same,Potency,[2],5.01 µM (active)
COc1ccc(-n2c(=O)c(-c3ccccc3)nc3cnc(N4CCOCC4)nc32)cc1,activation,[5],-1.88% (inactive)
COc1ccccc1CCn1c(=O)c(CCc2ccccc2)nc2cncnc21,Potency,[2],3.16 µM (active)
CS(=O)(=O)Nc1cccc(-c2cncnc2NCc2ccccc2)c1,Potency,[7],0.398 µM (active)
COc1ccccc1CCn1c(=O)c(-c2cccc(Cl)c2)nc2cncnc21,Potency,[2],0.251 µM (active)
same,activation,[5],-1.79% (inactive)
O=c1cnc2cnc(Nc3ccccc3)nc2n1CCc1ccccc1,Potency,[2],2 µM (active)
Cc1ccccc1-c1ccc2ncnc(NCc3cccs3)c2c1,activation,[5],2.83% (inactive)
c1nc(NCCN2CCOCC2)c2cc(-c3ccoc3)ccc2n1,Potency,[6],2 µM (active)
O=c1c(-c2cccc(F)c2)nc2cncnc2n1Cc1ccccc1Cl,Potency,[7],7.94 µM (active)
COc1ncc2nc(-c3cn(C)c4ccccc34)c(=O)n(-c3ccccc3)c2n1,Potency,[7],inactive
c1ccc(CNc2ncncc2-c2ccc3c(c2)OCO3)cc1,Potency,[2],0.501 µM (active)
CC(=O)NCCNc1ncnc2ccc(-c3ccc4c(c3)OCO4)cc12,Potency,[2],6.31 µM (active)
